Measured values from paper PMC4336329 (PLoS ONE, 2015).
In all, about 310,000 compounds went through this assay and about 14,000 (4.5%) showed an effect of 50% or more. The effect is printed as a negative number. Only a selection was taken, and strong results are over-represented in it overall.

Target: human ether-à-go-go-related gene (hERG) potassium channel (human, UniProt Q12809)
Test: primary screen, population patch clamp on CHO cells stably expressing hERG; higher = less effect of the substance
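Note: peak tail current of the secondary pulse compared with the same well before compound.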

Chain of human ether-à-go-go-related gene (hERG) potassium channel (Q12809 whole entry, looked up): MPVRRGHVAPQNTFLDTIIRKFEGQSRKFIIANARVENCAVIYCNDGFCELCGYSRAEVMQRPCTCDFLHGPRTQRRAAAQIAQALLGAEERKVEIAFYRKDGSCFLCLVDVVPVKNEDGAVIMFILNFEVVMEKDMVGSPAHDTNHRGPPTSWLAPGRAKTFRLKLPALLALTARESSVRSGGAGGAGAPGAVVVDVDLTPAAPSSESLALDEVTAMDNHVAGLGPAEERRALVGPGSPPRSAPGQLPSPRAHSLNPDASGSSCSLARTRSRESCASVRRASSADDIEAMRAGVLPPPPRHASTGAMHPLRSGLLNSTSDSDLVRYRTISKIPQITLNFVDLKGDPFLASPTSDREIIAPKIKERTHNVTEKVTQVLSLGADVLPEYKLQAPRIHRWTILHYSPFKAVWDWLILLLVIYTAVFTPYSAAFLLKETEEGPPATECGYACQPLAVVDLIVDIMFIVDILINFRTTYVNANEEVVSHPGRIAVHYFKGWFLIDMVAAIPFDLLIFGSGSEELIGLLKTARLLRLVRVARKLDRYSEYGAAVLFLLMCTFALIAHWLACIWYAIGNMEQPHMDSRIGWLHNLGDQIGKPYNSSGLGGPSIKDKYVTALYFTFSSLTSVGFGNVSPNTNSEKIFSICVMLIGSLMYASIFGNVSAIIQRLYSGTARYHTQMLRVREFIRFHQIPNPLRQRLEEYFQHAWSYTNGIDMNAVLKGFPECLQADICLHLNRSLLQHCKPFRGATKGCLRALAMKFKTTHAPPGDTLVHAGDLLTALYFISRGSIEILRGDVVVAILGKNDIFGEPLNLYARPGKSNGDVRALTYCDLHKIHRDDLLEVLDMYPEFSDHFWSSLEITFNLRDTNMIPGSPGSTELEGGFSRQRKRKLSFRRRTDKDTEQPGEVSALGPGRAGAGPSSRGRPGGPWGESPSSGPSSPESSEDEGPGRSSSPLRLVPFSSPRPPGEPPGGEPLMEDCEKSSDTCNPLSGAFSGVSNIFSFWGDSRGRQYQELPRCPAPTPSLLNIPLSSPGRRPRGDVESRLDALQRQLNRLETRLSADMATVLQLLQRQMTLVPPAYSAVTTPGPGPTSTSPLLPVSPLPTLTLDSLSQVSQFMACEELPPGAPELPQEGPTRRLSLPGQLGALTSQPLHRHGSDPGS

Row | SMILES | hERG current change (%, negative = inhibition) at 10uM [%]
1 | Cc1ccc(S(=O)(=O)N(C)C)cc1NC(=O)COC(=O)CCC1CCCC1 | -18.5
2 | O=C(CSCC(=O)NCc1ccco1)NCc1ccco1 | -66
3 | COc1cccc(NC(=O)c2ccc(-c3ccccc3[N+](=O)[O-])o2)c1 | -46.1
4 | O=C(c1ccncc1)N1CCN(CCc2ccccc2)CC1 | -50.8
5 | CCCCN(C)C(=O)c1nc2ccccn2c1CN1CCSCC1 | 6.32
6 | CC1(C)C(c2ccccc2)=NC(c2cccnc2)=[N+]1[O-] | 14.8
7 | CCCCOc1ccc(-c2csc(N)n2)cc1[N+](=O)[O-] | 11.2
8 | CCc1ccccc1N/N=C(/C)c1c(O)cc(C)oc1=O | -1.91
9 | O=C(C[n+]1ccc(C(=O)NCc2ccccc2)cc1)c1ccc(OC(F)F)cc1.[Br-] | -92.8
10 | COc1ccccc1OCC(=O)[O-].[Na+] | 4.6
11 | COc1cc(C)c(S(=O)(=O)NOCc2ccc([N+](=O)[O-])cc2)c(C)c1C | 8.43
12 | C/C(=N/NC(=O)CN1CCN(S(=O)(=O)c2ccc(C)cc2)CC1)c1cccc(O)c1 | -15
13 | COc1ccccc1-c1ccc(Nc2cccc(C(F)(F)F)c2)nn1 | 15.4
14 | CCCNC(=O)Cn1c(=O)oc2cc(S(=O)(=O)N3CCCC3)ccc21 | 11.9
15 | COC(=O)c1cc(OC)c(OC)cc1NC(=O)c1cc(C(C)(C)C)oc1C | 5.71
16 | C#Cc1ccc(CN2CCC(Oc3ccc(C(=O)NCc4ccccn4)cc3)CC2)cc1 | -25
17 | CCC(C)n1c(SCC(=O)/C(C#N)=C(\C)N)nc2ccccc2c1=O (stereo not drawn) | -15.3
18 | O=C(C[n+]1cc(Br)cc2ccccc21)c1ccc(Cl)cc1.[Br-] | -49.8
19 | CCOc1ccc(NC(=O)CN(C)S(=O)(=O)c2ccc3c(c2)CCC(=O)N3)cc1 | -41.3
20 | CCCOc1ccc(-c2nc(=S)[nH][nH]2)cc1 | 20.1
21 | O=C(OCC(=O)N1CCCc2ccccc21)c1ccccc1NCCO | -15.9

Row | SMILES | hERG current change (%, negative = inhibition) at 10uM [%]
22 | O=C(O)c1ccc(NS(=O)(=O)c2ccc(NC(=O)c3ccccc3Cl)cc2)cc1 | 19
23 | O=C(O)C1OC(C(=O)O)C2C1C(F)(F)C2(F)F (stereo not drawn) | 14.3
24 | CCc1cccc(CC)c1NC(=S)NCc1nc2ccccc2[nH]1 | 3.09
25 | Nc1c(-c2ccccc2)cnn1-c1ccccc1 | 12
26 | CCOC(=O)c1c(C)oc2ccc(OS(C)(=O)=O)cc12 | 1.04
27 | CCn1nc(NS(=O)(=O)c2ccc([N+](=O)[O-])cc2)c2cc3ccccc3nc21 | 19.3
28 | Fc1ccc(-c2cc(-c3nnc4n3CCCCC4)c3ccccc3n2)cc1 | -63.5
29 | C/C(=N\NC(=O)CSc1nc(C)cc(C)n1)c1ccc2c(c1)OCCO2 | 18.3
30 | CCNC(=S)N(CCc1ccccc1C)Cc1cc2cc(OC)c(OC)cc2[nH]c1=O | -22.3
31 | O=C(c1cccc(S(=O)(=O)N2CCCCC2)c1)N1CCN(S(=O)(=O)c2ccc(F)cc2)CC1 | -40.6
32 | CC1CCC2C(=O)N(c3ccccc3OC(=O)c3ccccc3F)C(=O)C2C1 (stereo not drawn) | -10.3
33 | Cc1ccc(C(CNS(=O)(=O)c2ccc(Cl)cc2)N2CCN(C)CC2)cc1 (stereo not drawn) | -72.8
34 | Cc1ccc(C(=O)N/C(=C/c2ccc(Cl)cc2)C(=O)N2CCOCC2)cc1 | -32.6
35 | O=C(CCCCCN1C(=O)c2ccccc2C1=O)Nc1ccc(S(=O)(=O)N2CCCCC2)cc1 | -46.6
36 | COc1ccc(O)c(CN2CCCC(C(=O)Nc3cccc(-n4cccn4)c3)C2)c1 (stereo not drawn) | -14.9
37 | Cc1ccc2nc(CSc3nnc(Cc4cccs4)n3C3CCCCC3)cc(=O)n2c1 | -15.6
38 | COc1cc(N2CCOCC2)ccc1/C=C1\C(=O)NC(=O)N(Cc2ccc3c(c2)OCO3)C1=O | 16.5
39 | CC(NCc1ccccc1Cl)C(O)c1ccccc1.Cl (stereo not drawn) | 4.31
40 | Cc1c(Nc2nc3ccccc3nc2NS(=O)(=O)c2ccccc2)c(=O)n(-c2ccccc2)n1C | -67.1
41 | Cc1nc2nc(NC(=O)c3ccco3)nn2c(C)c1Cl | -1.18
42 | OC(c1cc(-c2ccc(Cl)cc2)nc2ccccc12)C1CCCCN1 (stereo not drawn) | -52.6

Row | SMILES | hERG current change (%, negative = inhibition) at 10uM [%]
43 | S=C(NCCc1ccccc1)N1CCCC1 | 9.47
44 | CC(/C=C/c1ccc2c(c1)OCO2)=N\NC(=O)c1ccccc1 | 10.3
45 | O=C(CN1CCN(Cc2ccc3c(c2)OCO3)CC1)NCC(F)(F)F | 5.34
46 | CC(C(=O)N(C)CC(=O)Nc1ccccc1C(F)(F)F)N1C(=O)c2ccccc2C1=O (stereo not drawn) | -10.7
47 | O=C(COC(=O)/C=C/c1ccc(Cl)cc1)NC1CCCCCC1 | -1.22
48 | O=C(O)C(=O)O.O=C(c1ccc(F)cc1)N1CCN(C2CCCCC2)CC1 | -62.1
49 | O=C(NCc1ccccn1)C1(C(F)(F)F)C/C(=C\CCO)CCCO1 (stereo not drawn) | 6.37
50 | O=C(COC(=O)CNS(=O)(=O)c1ccccc1)NC12CC3CC(CC(C3)C1)C2 | -18
51 | CCN(CC)CCNC(C(=O)Nc1cccc(C(C)=O)c1)c1ccccc1.O=C(O)C(=O)O (stereo not drawn) | -79.1
52 | CCN(CC)C(=O)C1CCN(S(=O)(=O)c2ccc(-n3cnnn3)cc2)CC1 | -30
53 | COC(=O)c1cccc(Oc2cccc(C(F)(F)F)c2)n1 | 13
54 | COc1cccc(C(=O)C2CCCN(Cc3ccon3)C2)c1 (stereo not drawn) | 8.72
55 | CCCCN(C)C(=O)c1cc2c(s1)-c1ccccc1S(=O)(=O)C2 | -56.5
56 | CCn1cc(CN2CCCC(C(=O)c3ccc(-c4ccccc4)cc3)C2)cn1 (stereo not drawn) | -59.1
57 | O=C(CN1CCN(c2ccc(F)cc2)CC1)Nc1ccc2c(c1)OCCO2 | 4
58 | Br.CC(C)CCC1CC(CSC(=N)N)OC1=O (stereo not drawn) | -14
59 | Cc1ccc([N+](=O)[O-])cc1N(CC(=O)N1CCCCC1)S(C)(=O)=O | 12.2
60 | Cc1ccsc1/C=C1\C(=O)NC(=S)N(C)C1=O | 15.3
61 | O=C(c1ccc(-c2ccccc2)cc1)C1CCCN(C(=O)c2ccncc2)C1 (stereo not drawn) | -13.4
62 | O=C1CC(N2CCN(S(=O)(=O)c3ccccc3)CC2)C(=O)N1c1ccccc1 (stereo not drawn) | 1.87
63 | Cc1ccc(NC(=O)Cn2c(=O)cnc3ccccc32)cc1S(=O)(=O)N1CCOCC1 | -30.4

Row | SMILES | hERG current change (%, negative = inhibition) at 10uM [%]
64 | CC(=O)c1ccc(N2CCN(C(=O)c3cc(-c4cccnc4)nc4ccc(Br)cc34)CC2)cc1 | 2.5
65 | Cc1ccc(NC(=O)CCN2C(=O)C3CC=CCC3C2=O)cc1Cl (stereo not drawn) | -10.9
66 | CC1CCN(CC(=O)Nc2ccc(S(=O)(=O)N3C(C)CCCC3C)cc2)CC1 (stereo not drawn) | 3.93
67 | CC12CC[C@H]3[C@@H](CCC4(O)C[C@H](O)CCC34/C=N/NC(=O)c3ccc(O)cc3)C1(O)CCC2C1=CC(=O)OC1 (stereo partly drawn) | 15
68 | Cc1ccc(CC(=O)NCc2ccc3c(c2)OCO3)cc1 | 2.24
69 | C=CCNC(=O)/C(=C\c1cccc([N+](=O)[O-])c1)NC(=O)c1ccccc1 | -53.4
70 | CCCN1CCN(C(=O)Cn2c(=O)oc3cc(S(=O)(=O)NCc4ccccc4)ccc32)CC1 | -6.53
71 | CCOC(=O)c1ccc(NC(=O)NCCN2CCCCC2)cc1 | -31.6
72 | CCN(CC)CCn1c2c(c(SCC(=O)NCc3ccccc3)nc1=O)CCCC2 | -31.4
73 | O=C(c1ccc(NS(=O)(=O)c2ccccc2)cc1)N1CCN(Cc2ccc3c(c2)OCO3)CC1 | -63.8
74 | CCc1ccc(C(=O)NNC(=O)C2CSC3(C)CCC(=O)N23)cc1 (stereo not drawn) | -6.99
75 | Cc1ccc(S(=O)(=O)N(C)c2c(C)ccc(S(N)(=O)=O)c2C)cc1 | -10.9
76 | COc1cccc(C2c3[nH]c4ccccc4c3C[C@H]3C(=O)N(CCCO)CC(=O)N23)c1OC (stereo partly drawn) | -6.83
77 | C=CCc1cc(Cl)ccc1OCCN1CC(C)OC(C)C1.O=C(O)C(=O)O (stereo not drawn) | -53.1
78 | Cc1cc(C(=O)NCc2ccc3c(c2)OCO3)n(-c2ccccc2)n1 | -14.8
79 | CC(=O)Nc1nc(C)c(CCCOc2ccc([N+](=O)[O-])cc2)c(=O)[nH]1 | 0.762
80 | COc1ccc(OC)c(N/C(=N/c2nc(C)cc(C)n2)NC(C)=O)c1 | 14.5
81 | CCN(CC)CCn1c2c(c(SCC(=O)Nc3nccs3)nc1=O)CCCC2 | -59.5
82 | O=C(NCCS(=O)c1ccc(Cl)cc1)c1cccc(Cl)c1 (stereo not drawn) | -12.2
83 | O=C(Oc1ccnc2cc(Cl)ccc12)N1CCOCC1 | -1.74
84 | O=C(Nc1ccnn1C1CCN(Cc2cccc(OCCO)c2)CC1)C1CCCC1 | -24.8
